In publication PMC7862700, “An all-to-all approach to the identification of sequence-specific readers for epigenetic DNA modifications on cytosine” one finds binding signal data, which are given here for one sequence.

What all share (experiment): DAPPL (digital affinity profiling via proximity ligation, sequencing); 10 mM Tris-HCl pH 7.5, 50 mM NaCl, 1 mM DTT, 4% glycerol, room temperature, 30 min; GST-TFs on glutathione beads, 16-mer random dsDNA library, 0.1% formaldehyde crosslink after washing; high values mean tight binding
Holding throughout (details): protein: recombinant; tags: N-terminal GST; dsDNA, one strand shown

In test [1] the target is T1, FLI1 (Homo sapiens, UniProt Q01543 1-452).
T1 sequence: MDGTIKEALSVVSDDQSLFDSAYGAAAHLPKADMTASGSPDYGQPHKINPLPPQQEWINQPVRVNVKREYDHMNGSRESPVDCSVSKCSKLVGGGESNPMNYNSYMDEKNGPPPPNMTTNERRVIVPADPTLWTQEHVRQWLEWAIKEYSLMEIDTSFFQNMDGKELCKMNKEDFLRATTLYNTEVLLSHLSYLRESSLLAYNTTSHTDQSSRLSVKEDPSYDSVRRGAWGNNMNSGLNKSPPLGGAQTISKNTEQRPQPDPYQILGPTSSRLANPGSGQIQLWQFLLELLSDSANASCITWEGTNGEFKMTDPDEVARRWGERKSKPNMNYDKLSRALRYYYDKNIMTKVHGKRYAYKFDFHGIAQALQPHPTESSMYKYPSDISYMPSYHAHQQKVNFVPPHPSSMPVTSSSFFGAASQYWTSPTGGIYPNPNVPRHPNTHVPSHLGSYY
The gist of the method: (§1)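 Each value of binding signal is a hexamer's read frequency for a factor divided by the same hexamer's frequency in the tag-only sample. Barcoded, bead-captured GST fusions of human transcription factors made in yeast were pooled with that sample and incubated with 200 nmole of a random double-stranded 16-mer DNA library in Tris/NaCl/DTT/glycerol buffer at room temperature for 30 min. Washing, 0.1% formaldehyde crosslinking, proximity ligation, PCR and Illumina NextSeq500 sequencing followed.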

Test [2] deals with T2, ELK1 (Homo sapiens, UniProt P19419 1-428).
T2 sequence: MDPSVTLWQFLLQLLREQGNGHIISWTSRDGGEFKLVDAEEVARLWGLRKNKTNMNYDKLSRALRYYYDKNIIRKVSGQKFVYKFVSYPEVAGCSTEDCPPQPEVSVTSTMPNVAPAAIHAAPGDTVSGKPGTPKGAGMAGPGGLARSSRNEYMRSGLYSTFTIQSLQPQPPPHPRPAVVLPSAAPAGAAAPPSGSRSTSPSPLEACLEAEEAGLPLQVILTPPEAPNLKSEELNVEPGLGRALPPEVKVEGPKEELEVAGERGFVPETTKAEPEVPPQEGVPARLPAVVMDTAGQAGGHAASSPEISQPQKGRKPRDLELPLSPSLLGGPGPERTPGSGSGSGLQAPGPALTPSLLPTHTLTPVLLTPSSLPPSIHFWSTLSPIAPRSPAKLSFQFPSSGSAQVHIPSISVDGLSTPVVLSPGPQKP
The procedure, abridged:
as §1

In test [3] the target is T3, GABPA (Homo sapiens, UniProt Q06546 1-454).
T3 sequence: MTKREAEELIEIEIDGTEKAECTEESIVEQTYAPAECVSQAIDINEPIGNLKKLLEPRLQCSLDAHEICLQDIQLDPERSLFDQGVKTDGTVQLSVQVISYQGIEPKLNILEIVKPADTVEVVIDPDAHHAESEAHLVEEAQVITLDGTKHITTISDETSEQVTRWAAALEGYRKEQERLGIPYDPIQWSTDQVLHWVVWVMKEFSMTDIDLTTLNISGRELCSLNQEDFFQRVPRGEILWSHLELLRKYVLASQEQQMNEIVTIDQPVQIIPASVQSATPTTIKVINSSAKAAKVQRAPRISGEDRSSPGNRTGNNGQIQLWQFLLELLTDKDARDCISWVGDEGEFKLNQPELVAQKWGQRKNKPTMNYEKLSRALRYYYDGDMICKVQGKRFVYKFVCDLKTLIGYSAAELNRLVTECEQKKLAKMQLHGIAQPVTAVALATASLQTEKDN
The procedure, abridged:
as §1

The target of test [4] is T4, ERG (Homo sapiens, UniProt P11308 1-479).
T4 sequence: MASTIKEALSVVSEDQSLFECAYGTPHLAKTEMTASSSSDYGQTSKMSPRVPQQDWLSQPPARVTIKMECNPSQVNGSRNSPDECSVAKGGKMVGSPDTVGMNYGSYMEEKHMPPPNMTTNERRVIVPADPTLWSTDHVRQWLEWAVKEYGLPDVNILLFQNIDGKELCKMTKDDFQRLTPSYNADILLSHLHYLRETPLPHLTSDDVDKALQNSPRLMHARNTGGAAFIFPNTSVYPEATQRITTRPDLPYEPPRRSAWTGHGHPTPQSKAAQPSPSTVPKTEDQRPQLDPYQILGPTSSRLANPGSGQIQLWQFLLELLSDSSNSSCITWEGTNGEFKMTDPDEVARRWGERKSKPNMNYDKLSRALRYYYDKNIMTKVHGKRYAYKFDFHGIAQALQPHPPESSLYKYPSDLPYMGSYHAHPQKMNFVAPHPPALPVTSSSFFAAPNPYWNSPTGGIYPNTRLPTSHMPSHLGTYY
The gist of the method: as §1

Test [5] deals with ELF1 (Homo sapiens, UniProt P32519 1-619). The gist of the method: as §1
Chain of ELF1 (P32519 whole entry): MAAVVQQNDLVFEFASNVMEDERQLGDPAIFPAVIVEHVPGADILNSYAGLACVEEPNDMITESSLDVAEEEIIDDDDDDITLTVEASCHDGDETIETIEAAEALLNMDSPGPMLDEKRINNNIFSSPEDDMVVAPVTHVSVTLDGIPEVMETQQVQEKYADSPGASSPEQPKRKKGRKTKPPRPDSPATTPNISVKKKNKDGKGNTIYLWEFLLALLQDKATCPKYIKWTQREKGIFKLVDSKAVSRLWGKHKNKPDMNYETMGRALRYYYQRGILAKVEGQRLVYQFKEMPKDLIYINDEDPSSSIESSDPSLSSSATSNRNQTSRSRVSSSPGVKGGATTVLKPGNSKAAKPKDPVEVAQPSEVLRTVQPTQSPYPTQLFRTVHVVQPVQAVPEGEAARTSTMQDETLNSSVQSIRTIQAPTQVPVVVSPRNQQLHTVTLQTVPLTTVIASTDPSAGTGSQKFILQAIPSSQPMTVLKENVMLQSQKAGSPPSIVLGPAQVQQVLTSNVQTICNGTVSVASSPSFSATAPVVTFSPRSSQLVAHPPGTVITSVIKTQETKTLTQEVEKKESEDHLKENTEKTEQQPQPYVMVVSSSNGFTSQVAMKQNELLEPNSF
The target in test [6] is T5, EHF (Homo sapiens, UniProt Q9NZC4 1-300).
T5 sequence: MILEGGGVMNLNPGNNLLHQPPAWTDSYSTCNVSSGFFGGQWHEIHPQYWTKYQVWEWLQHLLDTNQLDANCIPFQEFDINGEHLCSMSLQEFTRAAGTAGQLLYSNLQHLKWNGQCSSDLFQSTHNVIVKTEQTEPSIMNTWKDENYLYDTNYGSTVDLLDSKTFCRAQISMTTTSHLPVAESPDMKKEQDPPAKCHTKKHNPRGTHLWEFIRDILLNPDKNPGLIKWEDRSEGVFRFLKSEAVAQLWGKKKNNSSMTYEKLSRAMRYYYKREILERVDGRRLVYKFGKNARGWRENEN
The gist of the method:
as §1

For test [7], the target named is SPI1 (Homo sapiens, UniProt P17947 1-270). The procedure, abridged:
as §1

In test [8] the target is SPIB (Homo sapiens, UniProt Q01892 1-262). The gist of the method:
as §1

Test [9] deals with T6, ELK3 (Homo sapiens, UniProt P41970 1-407).
T6 sequence: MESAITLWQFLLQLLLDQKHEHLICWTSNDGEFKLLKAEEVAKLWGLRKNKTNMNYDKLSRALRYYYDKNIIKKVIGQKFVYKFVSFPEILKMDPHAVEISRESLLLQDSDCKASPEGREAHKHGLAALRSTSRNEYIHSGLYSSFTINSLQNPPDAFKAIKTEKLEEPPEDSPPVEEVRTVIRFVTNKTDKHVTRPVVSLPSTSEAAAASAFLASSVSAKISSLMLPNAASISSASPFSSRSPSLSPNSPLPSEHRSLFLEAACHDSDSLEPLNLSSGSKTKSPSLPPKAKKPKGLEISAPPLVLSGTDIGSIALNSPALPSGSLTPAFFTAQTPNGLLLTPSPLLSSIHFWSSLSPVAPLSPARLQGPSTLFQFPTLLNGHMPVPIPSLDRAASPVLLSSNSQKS
The gist of the method:
as §1

In test [10] the target is T7, FEV (Homo sapiens, UniProt Q99581 1-238).
T7 sequence: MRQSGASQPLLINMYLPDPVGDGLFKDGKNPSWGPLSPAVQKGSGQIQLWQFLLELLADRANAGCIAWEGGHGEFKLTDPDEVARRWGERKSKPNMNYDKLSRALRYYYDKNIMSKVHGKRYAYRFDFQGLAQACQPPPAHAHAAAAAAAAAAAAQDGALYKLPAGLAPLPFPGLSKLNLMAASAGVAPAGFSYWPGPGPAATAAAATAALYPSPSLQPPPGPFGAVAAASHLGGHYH
The gist of the method: as §1

The target of test [11] is ETV5 (Homo sapiens, UniProt P41161 1-510). The gist of the method:
as §1

The target of test [12] is T8, SPIC (Homo sapiens, UniProt Q8N5J4 1-248).
T8 sequence: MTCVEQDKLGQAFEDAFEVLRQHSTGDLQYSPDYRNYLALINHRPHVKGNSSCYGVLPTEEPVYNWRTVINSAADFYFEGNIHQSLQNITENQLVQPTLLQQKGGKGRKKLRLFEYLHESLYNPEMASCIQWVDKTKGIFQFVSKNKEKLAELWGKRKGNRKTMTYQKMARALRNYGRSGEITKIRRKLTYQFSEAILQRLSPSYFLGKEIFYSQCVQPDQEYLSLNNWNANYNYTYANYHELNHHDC
The procedure, abridged:
as §1

Test [13] concerns the target ELF4 (Homo sapiens, UniProt Q99607 1-663). The procedure, abridged: as §1
The target of test [14] is T9, ELK4 (Homo sapiens, UniProt P28324-2 1-405).
T9 sequence: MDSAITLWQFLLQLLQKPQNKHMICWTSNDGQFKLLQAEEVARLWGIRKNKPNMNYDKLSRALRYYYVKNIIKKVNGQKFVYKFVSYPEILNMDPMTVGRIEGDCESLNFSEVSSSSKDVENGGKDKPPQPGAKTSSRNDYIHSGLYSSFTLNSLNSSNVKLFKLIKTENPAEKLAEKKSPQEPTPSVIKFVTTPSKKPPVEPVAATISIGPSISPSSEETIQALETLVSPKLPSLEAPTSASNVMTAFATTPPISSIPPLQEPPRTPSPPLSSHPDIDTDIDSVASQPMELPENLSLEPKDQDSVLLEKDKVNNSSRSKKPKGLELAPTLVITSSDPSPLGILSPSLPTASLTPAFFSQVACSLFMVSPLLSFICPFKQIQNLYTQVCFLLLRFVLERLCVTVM
The procedure, abridged:
as §1

Test [15] addresses T10, ETV2 (Homo sapiens, UniProt O00321 1-342).
T10 sequence: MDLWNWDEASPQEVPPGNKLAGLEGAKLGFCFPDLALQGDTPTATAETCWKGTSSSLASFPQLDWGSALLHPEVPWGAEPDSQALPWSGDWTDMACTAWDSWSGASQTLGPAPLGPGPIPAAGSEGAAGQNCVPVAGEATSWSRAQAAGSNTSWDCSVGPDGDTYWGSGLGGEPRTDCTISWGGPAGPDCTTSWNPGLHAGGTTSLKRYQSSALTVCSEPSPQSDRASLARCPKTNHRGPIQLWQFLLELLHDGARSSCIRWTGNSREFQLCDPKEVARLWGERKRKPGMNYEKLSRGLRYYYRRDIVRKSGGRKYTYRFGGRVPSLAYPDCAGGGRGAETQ
The procedure, abridged: as §1

In test [16] the target is T11, ELF3 (Homo sapiens, UniProt P78545 1-371).
T11 sequence: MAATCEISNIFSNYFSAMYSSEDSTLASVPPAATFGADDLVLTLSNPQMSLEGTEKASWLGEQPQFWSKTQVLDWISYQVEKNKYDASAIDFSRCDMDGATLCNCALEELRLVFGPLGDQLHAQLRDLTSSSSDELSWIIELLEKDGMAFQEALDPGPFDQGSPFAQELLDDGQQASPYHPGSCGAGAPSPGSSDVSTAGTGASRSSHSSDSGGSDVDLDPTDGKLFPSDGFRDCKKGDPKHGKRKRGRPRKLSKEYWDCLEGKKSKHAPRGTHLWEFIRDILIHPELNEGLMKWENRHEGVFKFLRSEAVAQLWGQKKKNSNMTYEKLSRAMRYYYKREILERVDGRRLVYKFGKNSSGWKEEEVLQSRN
The procedure, abridged:
as §1

In test [17] the target is ETV1 (Homo sapiens, UniProt P50549 1-477). The procedure, abridged: as §1
Chain of ETV1 (P50549 whole entry): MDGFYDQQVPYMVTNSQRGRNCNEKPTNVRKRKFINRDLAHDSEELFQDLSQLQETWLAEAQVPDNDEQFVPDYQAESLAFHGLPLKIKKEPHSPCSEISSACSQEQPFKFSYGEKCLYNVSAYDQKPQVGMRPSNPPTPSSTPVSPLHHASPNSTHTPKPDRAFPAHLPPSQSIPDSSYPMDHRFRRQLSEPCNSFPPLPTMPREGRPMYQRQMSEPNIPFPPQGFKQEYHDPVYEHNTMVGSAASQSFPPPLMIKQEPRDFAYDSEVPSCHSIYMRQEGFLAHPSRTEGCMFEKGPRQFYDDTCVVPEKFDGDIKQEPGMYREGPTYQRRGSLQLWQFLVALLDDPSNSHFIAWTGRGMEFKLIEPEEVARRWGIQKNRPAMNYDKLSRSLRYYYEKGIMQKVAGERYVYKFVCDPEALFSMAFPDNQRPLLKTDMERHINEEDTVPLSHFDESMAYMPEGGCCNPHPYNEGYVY

Chain of SPIB (Q01892 whole entry): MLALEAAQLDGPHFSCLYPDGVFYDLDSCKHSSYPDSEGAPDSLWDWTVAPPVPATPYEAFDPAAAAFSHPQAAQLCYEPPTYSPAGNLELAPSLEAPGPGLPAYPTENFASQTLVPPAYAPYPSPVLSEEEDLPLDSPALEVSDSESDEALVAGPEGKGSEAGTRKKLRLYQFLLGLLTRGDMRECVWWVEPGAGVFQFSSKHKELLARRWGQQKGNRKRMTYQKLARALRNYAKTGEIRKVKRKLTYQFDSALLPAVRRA
Chain of ETV5 (P41161 whole entry): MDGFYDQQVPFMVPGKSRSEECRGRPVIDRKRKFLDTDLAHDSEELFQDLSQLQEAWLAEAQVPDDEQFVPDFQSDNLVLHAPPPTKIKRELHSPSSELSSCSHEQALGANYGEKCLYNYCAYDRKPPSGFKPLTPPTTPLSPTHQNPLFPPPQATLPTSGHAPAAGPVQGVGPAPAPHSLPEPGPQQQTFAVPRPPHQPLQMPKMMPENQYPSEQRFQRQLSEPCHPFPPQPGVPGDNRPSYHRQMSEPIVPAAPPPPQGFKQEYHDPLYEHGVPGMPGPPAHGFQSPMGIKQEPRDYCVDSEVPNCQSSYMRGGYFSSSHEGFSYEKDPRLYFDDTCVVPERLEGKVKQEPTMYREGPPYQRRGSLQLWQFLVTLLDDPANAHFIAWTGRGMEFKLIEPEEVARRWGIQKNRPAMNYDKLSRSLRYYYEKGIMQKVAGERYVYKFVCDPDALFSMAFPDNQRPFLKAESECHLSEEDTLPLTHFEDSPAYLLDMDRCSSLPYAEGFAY
Chain of ELF4 (Q99607 whole entry): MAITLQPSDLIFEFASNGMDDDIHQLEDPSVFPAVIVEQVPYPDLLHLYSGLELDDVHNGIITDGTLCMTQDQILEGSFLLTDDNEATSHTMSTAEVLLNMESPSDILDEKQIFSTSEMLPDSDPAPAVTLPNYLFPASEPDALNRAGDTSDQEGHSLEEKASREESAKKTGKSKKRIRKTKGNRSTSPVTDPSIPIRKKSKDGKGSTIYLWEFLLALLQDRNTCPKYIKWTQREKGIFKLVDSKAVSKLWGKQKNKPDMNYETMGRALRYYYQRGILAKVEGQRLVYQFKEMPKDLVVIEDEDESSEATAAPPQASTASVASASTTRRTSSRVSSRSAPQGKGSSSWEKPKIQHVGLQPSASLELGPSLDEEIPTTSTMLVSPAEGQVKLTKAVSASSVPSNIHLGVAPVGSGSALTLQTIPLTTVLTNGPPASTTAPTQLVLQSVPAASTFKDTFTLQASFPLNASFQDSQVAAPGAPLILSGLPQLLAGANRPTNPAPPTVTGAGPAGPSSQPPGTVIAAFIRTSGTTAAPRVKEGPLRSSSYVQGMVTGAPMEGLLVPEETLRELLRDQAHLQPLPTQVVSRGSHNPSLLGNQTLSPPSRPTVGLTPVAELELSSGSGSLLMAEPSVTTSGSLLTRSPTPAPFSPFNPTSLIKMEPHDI

Regarding CACTGT, the binding signal in test [1] was 1.12 fold enrichment (6-mer frequency, TF over GST control); in [2] it was 1.09 fold enrichment (6-mer frequency, TF over GST control); in test [3] it was 1.17 fold enrichment (6-mer frequency, TF over GST control); in test [4] it was 1.14 fold enrichment (6-mer frequency, TF over GST control); in test [5] it was 1.16 fold enrichment (6-mer frequency, TF over GST control); in test [6], 1.19 fold enrichment (6-mer frequency, TF over GST control). Further, the binding signal is 1.11 fold enrichment (6-mer frequency, TF over GST control) in test [7]; 1.22 fold enrichment (6-mer frequency, TF over GST control) in test [8]; 1.03 fold enrichment (6-mer frequency, TF over GST control) in test [9]; 1.09 fold enrichment (6-mer frequency, TF over GST control) in test [10]; 1.1 fold enrichment (6-mer frequency, TF over GST control) in test [11]; 1.19 fold enrichment (6-mer frequency, TF over GST control) in [12]. Besides, the binding signal in test [13] is 1.15 fold enrichment (6-mer frequency, TF over GST control); in [14] it was 1.17 fold enrichment (6-mer frequency, TF over GST control); in test [15], 1.25 fold enrichment (6-mer frequency, TF over GST control); in test [16], 1.04 fold enrichment (6-mer frequency, TF over GST control); in test [17], 1.11 fold enrichment (6-mer frequency, TF over GST control).
